According to PubChem BioAssay (NCATS):
Records with an inconclusive call do not appear. Unless noted, calls come from the whole dose curve; as a rule, active = well fitted curve in either direction with a large enough effect (not every such curve was filed as active); inconclusive = small, poorly fitted or top-dose-only effect, or another doubt; inactive = flat fitted curve, though single readings scatter.

What was measured:
[1] = AP1 Signaling Pathway (AID 357); settings: ME-180 AP-1-bla reporter, EGF-induced, beta-lactamase ratio, 5 h; at 17.2 µM (top of the series) unless noted; note: % is set by controls: 0 for no effect and ±100 for the full control effect
Outline: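 AP-1-bla ME-180 cells with beta-lactamase reporter under AP-1 response element, stimulated with EC50 EGF; compounds titrated, 5 hours at 37 degrees Celsius. CCF4 read at 460/530 nm ratio; positive and negative modulators judged by AC50.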

[2] = NFAT Signaling Pathway (AID 444); settings: Jurkat NFAT-bla M1, carbachol, beta-lactamase ratio, 5 h; at 17.2 µM (top of the series) unless noted;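 note: carbachol stimulus at about its EC50 of 1 µM final; % is set by controls: 0 for no effect and ±100 for the full control effect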
Outline: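 Read-out: CCF4 FRET ratio (460 nm/530 nm) after 1 h RT dye loading, used for %activity and AC50 from titration series. Cells: Jurkat NFAT-β-lactamase/M1 line, treated with compound plus 1 uM carbachol for 5 h, 37 °C.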

[3] = Stat Signaling Pathway (AID 446); settings: ME-180 SIE beta-lactamase reporter, IL-6 stimulated, 5 h; at 17.2 µM (top of the series) unless noted;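 note: ME-180 cervical cancer cells given 40 pM IL-6 alongside compound; SIE-controlled beta-lactamase reporter measured as 460/530 nm FRET emission ratio; % is set by controls: 0 for no effect and ±100 for the full control effect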
Outline: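 Reporter line: ME-180 cervical carcinoma, SIE-beta-lactamase. Treatment: compound with 40 pM IL-6, 5 hrs, 37 C, in low-serum OPTI-MEM with 10 mM HEPES pH 7.3. Detection: 460/530 nm fluorescence.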

[4] = target: Glucocorticoid receptor (Homo sapiens) (UniProt P04150); experiment: GR-GFP Redistribution (AID 450;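 active = compounds whose dose series gives a full or clear partial fitted curve of increased nuclear translocation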; note: potency is the fitted concentration of half-maximal effect)
Glucocorticoid receptor (Homo sapiens), sequence (P04150 whole entry, looked up): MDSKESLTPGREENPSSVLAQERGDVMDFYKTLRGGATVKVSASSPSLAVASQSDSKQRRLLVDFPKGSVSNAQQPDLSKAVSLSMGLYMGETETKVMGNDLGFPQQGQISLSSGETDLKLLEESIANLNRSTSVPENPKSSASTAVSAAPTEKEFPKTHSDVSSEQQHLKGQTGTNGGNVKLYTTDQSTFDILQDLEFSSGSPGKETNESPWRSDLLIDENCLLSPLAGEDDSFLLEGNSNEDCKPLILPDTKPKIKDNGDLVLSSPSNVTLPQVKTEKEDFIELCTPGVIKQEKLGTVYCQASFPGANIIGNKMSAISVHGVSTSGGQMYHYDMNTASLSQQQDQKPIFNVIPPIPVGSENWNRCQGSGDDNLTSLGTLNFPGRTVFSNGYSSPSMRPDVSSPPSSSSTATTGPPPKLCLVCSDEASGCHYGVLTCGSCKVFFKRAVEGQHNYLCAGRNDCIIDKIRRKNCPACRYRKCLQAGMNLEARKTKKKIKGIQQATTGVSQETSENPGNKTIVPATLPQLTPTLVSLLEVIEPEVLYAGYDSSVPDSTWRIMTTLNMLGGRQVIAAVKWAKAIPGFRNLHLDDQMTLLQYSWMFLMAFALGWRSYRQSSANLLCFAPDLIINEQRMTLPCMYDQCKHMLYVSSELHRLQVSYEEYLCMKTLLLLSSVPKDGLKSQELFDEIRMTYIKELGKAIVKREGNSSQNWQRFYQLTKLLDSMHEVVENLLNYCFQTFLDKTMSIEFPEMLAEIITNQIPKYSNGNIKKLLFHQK

CC(C)(C)NC(=O)CSc1nsc(SCC(=O)NC(C)(C)C)c1C#N
inactive: activity change, negative = inhibition [1] -5.49% | activity change, negative = inhibition [2] -10.2% | activity, negative = inhibition [3] 3.19% | Potency [4] > 20.6 µM

CCCCc1[nH]c(=O)c(C#N)c2c1CSC(C)(C)C2
inactive: activity change, negative = inhibition [1] 15.5% | activity change, negative = inhibition [2] -2.98% | activity, negative = inhibition [3] 3.1% | Potency [4] > 20.6 µM

Cn1c(NCc2ccccc2)nc2c1c(=O)n(Cc1ccccc1)c(=O)n2C
inactive: activity change, negative = inhibition [1] -27.4% | activity change, negative = inhibition [2] -0.651% | activity, negative = inhibition [3] -21.1% | Potency [4] > 20.6 µM

CCN(CC)CCN1C(=O)C(O)=C(C(C)=O)C1c1ccc(OC)c(OC)c1 (stereo not given)
inactive: activity change, negative = inhibition [1] 1.74% | activity change, negative = inhibition [2] 3.09% | activity, negative = inhibition [3] -2.04% | Potency [4] > 20.6 µM

CCO/C(C)=N/n1c2nc3ccccc3nc2c2c(=O)n(CC(C)C)c(C)nc21
inactive: activity change, negative = inhibition [1] -19.8% | activity change, negative = inhibition [2] 12.6% | activity, negative = inhibition [3] -8.62% | Potency [4] > 20.6 µM

CCCCc1nc2n[nH]c(N)c2c2c1CCCC2
inactive: activity change, negative = inhibition [1] 20.3% | activity change, negative = inhibition [2] 1.99% | activity, negative = inhibition [3] 7.03% | Potency [4] > 20.6 µM

O=C(NCCN1CCOCC1)c1cc2n(n1)C(C(F)(F)F)CC(c1ccc(F)cc1)N2 (stereo not given)
inactive: activity change, negative = inhibition [1] 2.33% | activity change, negative = inhibition [2] 0.228% | activity, negative = inhibition [3] 8.95% | Potency [4] > 20.6 µM

CCOC(=O)C1/C(=N\O)CC(C)(O)C(C(=O)OCC)C1c1ccc(N(C)C)cc1 (stereo not given)
inactive: activity change, negative = inhibition [1] 6.52% | activity change, negative = inhibition [2] 2.58% | activity, negative = inhibition [3] -4.68% | Potency [4] > 20.6 µM

OC1CN=C2Sc3ccccc3N2C1 (stereo not given)
inactive: activity change, negative = inhibition [1] 1.76% | activity change, negative = inhibition [2] -2.78% | activity, negative = inhibition [3] -3.59% | Potency [4] > 20.6 µM

CCC1SC(N)=NC1=O (stereo not given)
inactive: activity change, negative = inhibition [1] 2.7% | activity change, negative = inhibition [2] -3.13% | activity, negative = inhibition [3] -1.83% | Potency [4] > 20.6 µM

CC1CN(C2CCN(S(=O)(=O)c3ccc4ccccc4c3)CC2)CC(C)O1 (stereo not given)
inactive: activity change, negative = inhibition [1] -3.99% | activity change, negative = inhibition [2] -12.1% | activity, negative = inhibition [3] -8.2% | Potency [4] > 20.6 µM

CCOC(=O)c1[nH]c2ccc(C)cc2c1N=CN(CC)CC
inactive: activity change, negative = inhibition [1] 7.82% | activity change, negative = inhibition [2] -21.2% | activity, negative = inhibition [3] 10.4% | Potency [4] > 20.6 µM

CCOC(=O)N1CCN(C2OC(=O)c3ccccc32)CC1 (stereo not given)
inactive: activity change, negative = inhibition [1] 0.827% | activity change, negative = inhibition [2] 27.2% | activity, negative = inhibition [3] 25.6% | Potency [4] > 20.6 µM

Cc1cc(=O)oc(C)c1C(=O)NC1CC(C)(C)NC(C)(C)C1
inactive: activity change, negative = inhibition [1] -2.44% | activity change, negative = inhibition [2] -3.93% | activity, negative = inhibition [3] 0.837% | Potency [4] > 20.6 µM

Cn1c(Cn2cnc3ccccc32)nc2ccccc21
inactive: activity change, negative = inhibition [1] -1.15% | activity change, negative = inhibition [2] 3.95% | activity, negative = inhibition [3] -2% | Potency [4] > 20.6 µM

CC(C)Cn1cnc2c(c1=O)c1nc3ccccc3nc1n2Cc1ccc2c(c1)OCO2
inactive: activity change, negative = inhibition [1] -7.49% | activity change, negative = inhibition [2] 8.7% | activity, negative = inhibition [3] -6.69% | Potency [4] > 20.6 µM

C=C(C)CSC1=C(C#N)C(c2ccsc2)CC(=O)N1 (stereo not given)
inactive: activity change, negative = inhibition [1] -7.58% | activity change, negative = inhibition [2] -0.539% | activity, negative = inhibition [3] -1.45% | Potency [4] > 20.6 µM

O=C(O)c1ccnc(C(=O)O)c1
inactive: activity change, negative = inhibition [1] 8.01% | activity change, negative = inhibition [2] 0.361% | activity, negative = inhibition [3] 10.5% | Potency [4] > 20.6 µM

CN(C)/C=C1\N=C(c2cccs2)OC1=O
inactive: activity change, negative = inhibition [1] 4.03% | activity change, negative = inhibition [2] 6.03% | activity, negative = inhibition [3] 13.9% | Potency [4] > 20.6 µM

CCCCc1c(C)nn(-c2nnc3c4ccccc4n(C)c3n2)c1C
inactive: activity change, negative = inhibition [1] -21.4% | activity change, negative = inhibition [2] -28.4% | activity, negative = inhibition [3] -8.34% | Potency [4] > 20.6 µM

O=C(O)C1CC(=O)N(Cc2cccs2)C1 (stereo not given)
inactive: activity change, negative = inhibition [1] -0.708% | activity change, negative = inhibition [2] -5.3% | activity, negative = inhibition [3] 7.75% | Potency [4] > 20.6 µM

CCOc1ccc(N=C(NC#N)SCC(=O)NC2CC2)cc1
inactive: activity change, negative = inhibition [1] -3.71% | activity change, negative = inhibition [2] -22.1% | activity, negative = inhibition [3] -16.7% | Potency [4] > 20.6 µM

O=C(Cc1cscn1)c1ccc(O)cc1O
inactive: activity change, negative = inhibition [1] 4.71% | activity change, negative = inhibition [2] 4.07% | activity, negative = inhibition [3] 12.7% | Potency [4] > 20.6 µM

O=C(c1ccc(=O)oc1)N1CCN(c2ccc(F)cc2)CC1
inactive: activity change, negative = inhibition [1] 2.08% | activity change, negative = inhibition [2] -11.6% | activity, negative = inhibition [3] -4.16% | Potency [4] > 20.6 µM

COC(=O)c1c(C)noc1-c1cc(C)on1
inactive: activity change, negative = inhibition [1] 10.7% | activity change, negative = inhibition [2] 10.8% | activity, negative = inhibition [3] 8.94% | Potency [4] > 20.6 µM
